Screens deposited in PubChem BioAssay by Broad Institute.
Many of the other results were omitted from the sample, so hits are more common in it than they were.
MITF inhib: MITF inhibition. 37,000 tested, 0.28% active. inhibition, % (no concentration beside the values). AID 2240. TRPM1 promoter luciferase, luminescence, 24 h; in the data active = inhibition above about 85%;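 also: human melanocyte line stably carrying TRPM1 promoter luciferase reporter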
NOMO-1 viab: STK33 inhibitor candidate reducing NOMO-1 cell viability; inhibition, % (concentration not given with the values); 37,000 tested, 7.5% active; AID 2330; NOMO-1 AML viability, CellTiter-Glo luminescence, 72 h; in the data active = inhibition above about 80%
PD-1 reversal: activators reversing PD-1 mediated T-cell inhibition; primary human CD4 T cells, PD-L1 beads, CellTiter-Glo 96 h; activation, % (test concentration not listed); 29,000 tested, under 10 active; AID 2316; call rule not given here
YB-1 expr inh: YB-1 expression inhibition; 30,000 tested, 0.37% active; AID 434959; delta delta Cp (YB-1 minus CDIP) (no concentration beside the values); U2OS, qRT-PCR YB-1 vs CDIP delta delta Cp, 16 h; hits give high values; zero = DMSO, each unit about twofold;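 active = delta delta Cp rounded down to an integer at or above 3, about 3 SD of DMSO wells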;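 also: higher means less YB-1 transcript or more CDIP transcript relative to DMSO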
ROS inducer: raises reactive oxygen species in U2OS cancer cells; U2OS ROS induction, H2DCF-DA fluorescence; ROS induction (% of piperlongumine), % at 10 µM; 46,000 tested, 2% active; AID 624156; in the data active = ROS induction above about 79%, passing the limit was not always enough
Numbers stand for hits; . = inactive; ? = inconclusive; / = no result shown.

SMILES	MITF inhib	NOMO-1 viab	PD-1 reversal	YB-1 expr inh	ROS inducer
Cc1ccc2oc(C(=O)Nc3sc4c(c3C(=O)NCc3ccco3)CCC4)c(C)c2c1	.	120	/	/	/
COc1ccc(S(=O)(=O)Nc2cccc3c2O[C@H](CN(C)Cc2ccc(Oc4ccccc4)cc2)[C@@H](C)CN([C@H](C)CO)C3=O)cc1	.	.	.	.	96
C=C1C(=O)O[C@H]2[C@H]1[C@@H](OC(=O)C(C)(O)C(C)Cl)C(OC(C)=O)/C(C(=O)OC)=C\CC[C@@]1(C)O[C@H]21 (some centres not stated)	.	119.5	.	.	.
COC(=O)C1=CN(C(CC(C)C)C(=O)OC)C=C(C(=O)OC)C1c1ccc(Br)cc1 (configuration not stated)	.	.	.	.	95
CCCCn1c2ccccc2c2nnc(SCCN3CCOCC3)nc21	.	.	.	/	155
Cc1ccc(S(=O)(=O)/C=C/C#N)cc1	88.9	141.8	.	.	142.7
O=C(CSc1ncnc2sc3c(c12)CCCCC3)NCc1ccco1	.	131	.	/	.
COc1ccc(NC(=S)NC2CC(C)(C)NC(C)(C)C2)cc1	/	/	/	/	.
C[C@@H]1CN([C@@H](C)CO)C(=O)c2cccc(NC(=O)c3cnccn3)c2O[C@@H]1CN(C)Cc1ccc(Cl)c(Cl)c1	.	.	/	.	.
Cc1ccc(NC(=O)CSc2nnc(-c3ccc(Cl)c(Cl)c3)n2C)cc1C	.	.	/	/	/
C[C@@H]1CN([C@H](C)CO)C(=O)c2cc(NS(C)(=O)=O)ccc2O[C@@H]1CN(C)Cc1ccc(Cl)c(Cl)c1	.	.	.	.	.
COc1ccc([N+](=O)[O-])cc1NC(=O)C1(c2ccc(OC)c(OC)c2)CCOCC1	.	.	/	/	/
Cc1noc(C)c1S(=O)(=O)Nc1ccc2c(c1)C(=O)N([C@@H](C)CO)C[C@@H](C)[C@@H](CN(C)Cc1ccc(Oc3ccccc3)cc1)O2	.	101.8	.	.	.
C[C@H]1CN([C@@H](C)CO)C(=O)Cc2cc(NC(=O)CCCCCC(=O)Nc3ccccc3N)ccc2O[C@H]1CN(C)Cc1ccc(Oc2ccccc2)cc1	.	140	.	.	.
CC(C(=O)OCC(=O)c1ccccc1)N1C(=O)C2C3C=CC(C3)C2C1=O (configuration not stated)	/	/	/	/	.
C[C@@H]1CN([C@H](C)CO)C(=O)c2cc(NS(=O)(=O)c3ccc(Cl)cc3)ccc2O[C@@H]1CN(C)Cc1ccccc1	.	87	.	.	.
C[C@H]1CN([C@@H](C)CO)C(=O)Cc2cc(NC(=O)Nc3ccc(F)cc3)ccc2O[C@@H]1CN(C)CC1CC1	.	.	.	.	.
C[C@H](CO)N1C[C@H](C)[C@H](CN(C)CC2CCCCC2)Oc2ccc(NC(=O)Nc3ccc(F)cc3)cc2CC1=O	.	95	/	.	.
Cc1ccc(S(=O)(=O)Nc2ccc3c(c2)C(=O)N([C@H](C)CO)C[C@@H](C)[C@H](CN(C)Cc2ccc(Oc4ccccc4)cc2)O3)cc1	.	83.5	.	.	.
Cc1[nH]c2ccccc2c1Sc1ccccc1	.	141	.	.	.
COc1ccc2cc3c(NC(=O)Cc4cccc(C(F)(F)F)c4)n[nH]c3nc2c1	/	/	/	/	.
C[C@@H]1CN([C@H](C)CO)C(=O)c2cc(N(C)C)ccc2O[C@@H]1CN(C)Cc1ccc(C(=O)Nc2ccccc2N)cc1	.	110	.	.	.
CC1CCCC2OC2C(=O)c2c(O)cc(O)cc2CC(=O)O1 (configuration not stated)	.	.	.	.	.
COc1ccc(CN(C)C[C@@H]2Oc3ccc(NS(=O)(=O)c4ccc(OC)cc4)cc3CC(=O)N([C@H](C)CO)C[C@H]2C)cc1	.	.	.	.	.
CCOc1cc(/C=N/NC(=O)c2cccc(C(=O)NO)c2)ccc1O	/	/	/	.	.
SMILES	MITF inhib	NOMO-1 viab	PD-1 reversal	YB-1 expr inh	ROS inducer
O=c1[nH]c2ccc(Cl)cc2c2oc(-c3ccccc3)nc12	.	.	.	.	.
Cc1ccc(S(=O)(=O)N(C)C[C@H]2Oc3c(NC(=O)Nc4ccc(F)cc4)cccc3C(=O)N([C@@H](C)CO)C[C@H]2C)cc1	.	98	.	.	.
COc1ccc(CN(C)C[C@H]2Oc3ccc(NS(=O)(=O)c4ccc(Cl)cc4)cc3C(=O)N([C@H](C)CO)C[C@@H]2C)cc1	.	.	/	.	147
C[C@@H]1CN([C@H](C)CO)C(=O)c2cccc(NC(=O)c3cnccn3)c2O[C@H]1CN(C)Cc1ccc(C(=O)Nc2ccccc2N)cc1	.	?	.	.	.
COc1ccc(NC(=O)N(C)C[C@H]2Oc3c(NS(=O)(=O)c4ccc(C)cc4)cccc3C(=O)N([C@H](C)CO)C[C@@H]2C)cc1	.	.	.	.	.
Cc1cccc(NC(=O)CSc2nnc(-c3ccc(Cl)cc3)n2-c2cccc(C)c2)c1	.	128	.	/	.
CCOc1ccccc1-n1c(N)c(C#N)c(N)c(C#N)c1=S	/	/	/	/	.
COc1ccc(S(=O)(=O)Nc2ccc3c(c2)CC(=O)N([C@@H](C)CO)C[C@@H](C)[C@@H](CN(C)Cc2ccc(Cl)c(Cl)c2)O3)cc1	.	107	/	.	.
CCc1ccc(N=Cc2c(O)n(-c3ccccc3)c(=O)c3ccccc23)cc1	.	120	.	.	.
C[C@@H]1CN([C@@H](C)CO)C(=O)Cc2cc(NC(=O)Nc3ccc(F)cc3)ccc2O[C@@H]1CN(C)CC1CCCCC1	.	81	.	.	.
COC(=O)CNC(=O)c1cn(-c2ccccc2)nc1-c1cc2ccccc2oc1=O	.	111	/	/	/
C[C@@H]1CN([C@@H](C)CO)C(=O)c2cc(NC(=O)Nc3ccccc3)ccc2O[C@@H]1CN(C)Cc1ccc(Oc2ccccc2)cc1	.	117	.	.	.
Cc1ccc(NC(=O)CSc2nc(C)cc(-c3ccccc3)n2)cc1	.	.	.	/	.
COc1ccc(NC(=O)CSc2nc(C)cc(C)n2)cc1	.	.	.	/	.
CC(=O)O[C@@H]1C=C[C@@]2(C)C(C[C@@H](OC(C)=O)[C@@]3(C)C4=CC(=O)O[C@@H](c5ccoc5)[C@]4(C)CCC23)C1(C)C (some centres not stated)	91	106	/	.	.
CCOc1ccc2c(c1)-c1c(ssc1=S)C(C)(C)N2C	.	86	.	/	.
C[C@@H]1CN([C@@H](C)CO)C(=O)c2cccc(NC(=O)c3cnccn3)c2O[C@H]1CN(C)Cc1ccc(Cl)c(Cl)c1	.	105	.	.	87
